Bioassay records: PubChem, Johns Hopkins Ion Channel Center
Sampled rows, rich in hits. Any-hit rate of the full collection: about 1.6%.
KCNQ2 inh: KCNQ2 (rat) channel inhibition; actives 1.1% (n = 310,000); O88943; CHO-K1 KCNQ2, FluxOR thallium flux, 20 min; active compounds read low; B-score at 10 µM;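 active means fluorescence ratio B-score at most minus 3 library SDs, with starting brightness B-score within 2 library SDs, cut at about -5.5 in these data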
Target sequence (O88943 whole entry, looked up): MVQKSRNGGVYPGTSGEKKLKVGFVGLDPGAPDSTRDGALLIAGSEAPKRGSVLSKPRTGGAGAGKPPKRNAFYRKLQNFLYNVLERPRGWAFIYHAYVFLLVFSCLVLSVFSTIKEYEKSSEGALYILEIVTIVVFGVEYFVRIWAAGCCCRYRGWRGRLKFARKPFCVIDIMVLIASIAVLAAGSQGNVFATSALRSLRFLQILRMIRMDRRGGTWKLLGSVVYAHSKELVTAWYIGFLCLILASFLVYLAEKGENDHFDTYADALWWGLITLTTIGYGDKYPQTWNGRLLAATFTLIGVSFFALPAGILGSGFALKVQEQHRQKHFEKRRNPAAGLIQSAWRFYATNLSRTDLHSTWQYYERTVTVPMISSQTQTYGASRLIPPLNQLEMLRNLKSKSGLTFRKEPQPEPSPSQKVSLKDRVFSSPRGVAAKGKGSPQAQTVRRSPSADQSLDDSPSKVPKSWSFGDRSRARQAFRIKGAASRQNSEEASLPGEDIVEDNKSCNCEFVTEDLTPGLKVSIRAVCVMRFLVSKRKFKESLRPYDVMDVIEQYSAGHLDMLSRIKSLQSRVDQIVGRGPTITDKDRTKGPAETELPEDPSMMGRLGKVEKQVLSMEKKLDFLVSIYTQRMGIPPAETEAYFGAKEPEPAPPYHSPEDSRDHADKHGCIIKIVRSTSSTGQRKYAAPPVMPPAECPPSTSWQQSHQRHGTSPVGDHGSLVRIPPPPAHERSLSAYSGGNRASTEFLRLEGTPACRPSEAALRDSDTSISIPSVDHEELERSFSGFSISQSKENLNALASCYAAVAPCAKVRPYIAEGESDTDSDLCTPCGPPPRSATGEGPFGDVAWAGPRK
KCNQ2 enhance: KCNQ2 (rat) channel potentiation | O88943 | CHO-K1 KCNQ2, FluxOR thallium flux fluorescence; active compounds read high | B-score at 10 µM | actives 0.54% (n = 310,000);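 active means fluorescence ratio B-score at least 3 SD of library B-scores, with initial fluorescence B-score within 3 of them, cut at about 5.3 in these data; same plate scores as AID 2156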;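 further: B-score of peak minus minimum over baseline fluorescence ratio after K+ and Tl+ stimulus; positive B-score means potentiation of KCNQ2 with more thallium influx and brighter signal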
* = called active by the depositor; i = inactive; . = no result given.

SMILES	KCNQ2 inh	KCNQ2 enhance
COC(=O)c1cn(NC(=O)c2cccc(F)c2)c(=O)c2ccccc12	i	.
C=C(C)[C@@H]1CC=C(CN2CCC(CCOC)(C(=O)OCC)CC2)CC1	i	0.57
CCOC(=O)C1CCN(Cc2cn(C)nc2-c2ccc(Oc3ccccc3)cc2)CC1	i	.
CN(C(=O)C1CCC(=O)N(Cc2cccc(F)c2)C1)C1CCCCC1 (configuration not stated)	i	0.75
O=C(NCc1ccccc1Cl)c1ccccc1CCc1ccccc1	-5.6*	-5.6
Cc1ccc(C2C(C#N)=C(N)SC(N)=C2C#N)o1	i	0.54
COc1ccc(S(=O)(=O)N2CCN(Cc3ccc(Cl)cc3)CC2)cc1	i	.
Oc1c(Br)cc(Br)cc1C=NCc1ccccc1	i	.
CCSC1(SCC)N=C(N)C2(C#N)C(c3ccc(F)cc3)C12C#N (configuration not stated)	-5.9*	-5.9
CC(=O)Nc1ccc2c3c(cccc13)CC2	i	1.4
CC(NC(=O)CN1c2cccc3cccc(c23)S1(=O)=O)c1ccc(S(N)(=O)=O)cc1 (configuration not stated)	i	.
Cc1nc2scc(-c3ccccc3)c2c(=O)n1/N=C/c1ccco1	-6.4*	-6.4
COc1ccc(S(=O)(=O)Nc2cc3c4c(c2)CC(=O)N4CCC3)cc1C	i	.
COc1ccccc1Nc1cc(C(=O)N2CCc3ccccc3C2)c2ccccc2n1	-6.3*	-6.3
CCOCCCN(C(=O)CCC(=O)Nc1cc(C)on1)C(C(=O)NC(C)(C)C)c1ccccc1Cl (configuration not stated)	i	0.35
O=C(c1ccc(Cl)c(Cl)c1)N1CCC(=O)N(C(COCc2ccc(Cl)cc2)Cc2ccccc2)CC1 (configuration not stated)	-5.9*	-5.9
Fc1cccc(NCCc2c[nH]c3ccccc23)n1	i	1.1
CC(C)(C)c1ccc(OCC(=O)N(c2ccccn2)C2CCCCC2)cc1	i	.
Cc1nonc1C1CCCN1C(=O)c1cc(COc2ccc(F)cc2F)on1 (configuration not stated)	i	1.3
CCCSC1=C(C#N)C(c2cccs2)C(C(=O)Nc2ccccc2)=C(C)N1 (configuration not stated)	-8.8*	-8.8
Cc1nn(C(=O)Cn2ccc([N+](=O)[O-])n2)c(C)c1Cl	i	0.43
O=C(NCCn1cc(SCc2ccc(F)cc2)c2ccccc21)c1c(F)cccc1F	i	0.27
Cn1c(=O)c(-c2cc(=O)[nH][nH]2)c(O)c2ccccc21	i	0.63
N#C/C(=C/c1ccc(N2CCCCCC2)o1)c1ccc(F)cc1	-7*	-7
Cc1nn(C(C)(C)C)c(OC(=O)C2CCCC2)c1S(=O)(=O)c1ccccc1	-6*	-6
SMILES	KCNQ2 inh	KCNQ2 enhance
O=C(NC1CCN(Cc2ccccc2)CC1)c1cccc(OC(F)F)c1	i	0.15
COc1ccccc1NC(=O)/C(=C/c1cccc([N+](=O)[O-])c1)c1ccccc1	-6*	-6
COc1ccccc1NC(=O)CNC(=O)Cn1cnc2sc(C)c(C)c2c1=O	i	.
CCOC(=O)N1CCN(C(=O)c2ccc3c(c2)N=C(CC)c2cc(C)ccc2S3)CC1	i	.
Cc1ccc2c(C)c(C(=O)N3CCC(O)(c4ccccc4)CC3)oc2c1C	-5.9*	-5.9
COc1ccc(CCN2CC(C(=O)N3CCSCC3)CCC2=O)cc1 (configuration not stated)	i	.
CN(Cc1ccco1)C(=O)Cn1nc(-c2ccc(Cl)cc2)ccc1=O	i	.
COc1ccc(-c2cc(C(=O)Nc3cc(C)on3)c3ccccc3n2)c(OC)c1	i	.
CN(C)c1ccc(NC(=O)CCN2CCN(c3ccccn3)CC2)cc1	i	.
CCOc1ccc2[nH]c(=O)c(C(c3nnnn3Cc3ccco3)N3CCC(C)CC3)cc2c1 (configuration not stated)	i	0.94
COc1cc(/C=N/NC2=NC(C)(C)Cc3ccccc32)cc(OC)c1OC	-5.6*	-5.6
O=C(c1cc(COc2ccccc2)on1)N1CCCC(CN2CCOCC2)C1 (configuration not stated)	i	.
O=C(CSc1nnc(Cc2cccs2)n1CCc1ccccc1)N1CCCc2ccccc21	-6.5*	-6.5
C/C(=N\OCc1nc2ccccc2c(=O)n1/N=C/c1cc(C)cc([N+](=O)[O-])c1O)c1ccccc1	-8.3*	-8.3
CCCC/C=C/[C@H](c1ccccc1)[C@H](CO)Cc1cccnc1	-5.7*	-5.7
CC(C)(Oc1ccc(Br)cc1Cl)C(=O)Nc1ccon1	i	0.81
O=C(c1ccc2c(=O)n3c(nc2c1)CCC3)N1CCCSC1=Nc1ccccc1	i	0.68
CN(C)CC/C=C1\c2ccccc2Sc2cc(F)c(Cl)cc21	i	.
CC(=O)c1cccc(N(CC(=O)NC2CCCCC2)C(=O)CCC(=O)Nc2nc(C)cs2)c1	i	.
CCOC(=O)C1=C(COC(=O)C(CC)Oc2ccccc2)NC(=O)NC1C (configuration not stated)	i	1.2
c1ccc(Cn2c(CNc3nc4ccccc4n3CCN3CCOCC3)nc3ccccc32)cc1	-6*	-6
c1ccc(-c2onc(-c3ccco3)c2-c2ccc3c(c2)OCO3)cc1	-5.9*	-5.9
Cc1cc(C)nc(/N=C(/NC(=O)Nc2cccc(Cl)c2)Nc2ccccc2)n1	-5.8*	-5.8
COc1ccccc1N=Cc1c(C)[nH]n(-c2ccc(C)cc2C)c1=O	i	.
Cc1ccc(SC[C@H](Cc2ccccc2)N2CCN(CC(C)C)CCC2=O)cc1	i	.
SMILES	KCNQ2 inh	KCNQ2 enhance
Cc1c(C)c2ccc(OCC(=O)Nc3ccccc3C(N)=O)cc2oc1=O	i	2.4
S=C(NCc1cccc(Cl)c1)NC1CCCCC1	i	8*
CC(=O)c1cc2c(cc1NC(=O)c1ccc(Cl)cc1)OCCO2	i	0.02
COc1ccc(OC)c(S(=O)(=O)N2CCN(c3ccccc3)CC2)c1	i	0.08
O=C1c2ccccc2OC2(C=Cc3ccccc3O2)N1Cc1ccccc1 (configuration not stated)	-8.3*	-8.3
COc1ccc(C=Nc2ccc3[nH]ncc3c2)c(O)c1	i	.
CCCCCNC(=O)CCc1ccccc1	i	0.05
CCn1cc(C(=O)NCCc2ccc(OC)cc2)c(=O)c2ccc(C)nc21	i	0.67
CC1(c2ccccc2Cl)NC(=O)N(CC(=O)c2ccc3c(c2)OCO3)C1=O (configuration not stated)	i	0.07
CCc1cc(SC#N)cc(CC)c1NC(=O)CCl	i	5.3*
Cc1c(Cl)cccc1-n1c(SCC(=O)NCc2ccccc2Cl)nnc1-c1ccncc1	-6.4*	-6.4
S=C(Nc1ccc(Br)cc1Cl)N1CCN(c2ccccn2)CC1	i	.
CCOC(=O)c1sc2nccc(N(C)C)c2c1N=CNOCc1c(F)cccc1Cl	-6.2*	-6.2
CCSC1=C(C#N)C(c2cccs2)C(C(=O)OC)=C(C)N1 (configuration not stated)	i	1.4
O=C(COc1ccccc1[N+](=O)[O-])NNC(=O)Nc1cccc2ccccc12	i	0.84
CCC(C(=O)NC1CCCC1)N(C(=O)c1snc(C(N)=O)c1N)c1ccc(C)cc1C (configuration not stated)	i	.
Cc1cccc(-c2cc(C(=O)N/N=C/c3cccnc3)c3ccccc3n2)c1	i	.
Cc1ccc(-c2nnc(N3CCN(C(=O)c4cccs4)CC3)c3ccccc23)cc1	i	.
COc1cc(C(=S)N2CCCCC2)ccc1OCC(=O)N1CCCC1	i	0.68
CCN(CC)c1ccc(S(=O)(=O)Nc2cc(Cl)ccc2Cl)cc1NC(=S)NC(=O)C1CCCC1	-7.1*	-7.1
Cc1cc(C(C)(C)C)oc1C(=O)N(CC(=O)NC1CCCC1)Cc1ccccc1	i	.
